Experiment [1] deals with Transient receptor potential cation channel subfamily V member 1 (Homo sapiens) (UniProt Q8NER1). In words: HTS Assay for Compounds that Act as Enhancers of the Vanilloid Receptor 1 (AID 488979). Note: 0% is about no effect. The method in brief: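 TRPV1-expressing cells loaded with Fluo-8 calcium dye; compounds added and calcium influx read kinetically for 3 min (agonist phase), then capsaicin at EC20 added and read 2 min more for enhancement. Fluorescence ex 480/em 520 nm.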
Sequence of Transient receptor potential cation channel subfamily V member 1 (Homo sapiens) (Q8NER1 whole entry, looked up): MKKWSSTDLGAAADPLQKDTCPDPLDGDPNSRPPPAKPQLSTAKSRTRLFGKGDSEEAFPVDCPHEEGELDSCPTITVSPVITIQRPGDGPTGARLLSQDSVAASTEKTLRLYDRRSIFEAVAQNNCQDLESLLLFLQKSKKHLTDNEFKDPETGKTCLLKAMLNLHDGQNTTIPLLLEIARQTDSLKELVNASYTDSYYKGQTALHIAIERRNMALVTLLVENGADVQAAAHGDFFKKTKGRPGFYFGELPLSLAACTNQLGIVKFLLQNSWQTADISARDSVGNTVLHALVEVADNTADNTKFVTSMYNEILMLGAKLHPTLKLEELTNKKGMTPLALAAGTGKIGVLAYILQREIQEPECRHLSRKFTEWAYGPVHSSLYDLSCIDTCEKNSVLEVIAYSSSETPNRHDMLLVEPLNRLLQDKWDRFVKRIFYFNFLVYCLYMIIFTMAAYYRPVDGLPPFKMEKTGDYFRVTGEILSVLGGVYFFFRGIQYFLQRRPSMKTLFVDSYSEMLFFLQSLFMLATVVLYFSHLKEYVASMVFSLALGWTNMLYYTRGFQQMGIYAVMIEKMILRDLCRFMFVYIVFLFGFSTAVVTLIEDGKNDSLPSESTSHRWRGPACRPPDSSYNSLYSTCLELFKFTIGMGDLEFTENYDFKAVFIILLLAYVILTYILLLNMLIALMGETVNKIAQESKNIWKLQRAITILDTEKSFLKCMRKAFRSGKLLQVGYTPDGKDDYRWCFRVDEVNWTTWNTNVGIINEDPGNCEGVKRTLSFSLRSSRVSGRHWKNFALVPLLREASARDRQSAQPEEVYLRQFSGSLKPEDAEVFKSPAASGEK

Experiment [2] has as its target Thyrotropin receptor (Homo sapiens) (UniProt P16473). The experiment is described as follows: qHTS Assay for Antagonists of the Thyroid Stimulating Hormone Receptor (AID 488980). Note: series mostly up to about 58 µM; 0% is about no effect. The method in brief: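 Inhibition of TSH-stimulated cAMP accumulation was quantified by homogeneous time-resolved FRET in TSHR-transfected HEK293 cells. Agonist: TSH, 4 nM final (EC80).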
On the technique in general: qHTS replaces the single test concentration by a dilution series.

For experiment [3], the target named is D(1A) dopamine receptor (Homo sapiens) (UniProt P21728). In words: HTS Assay for Allosteric Agonists of the Human D1 Dopamine Receptor: Primary Screen for Potentiators (AID 488982). Note: 0% is about no effect. In a few lines:
(§1)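 Tetracycline-induced HEK293 T-REx cells force-coupled to calcium signalling were incubated overnight at 30 C and dye-loaded at room temperature. Calcium flux over 180 s after compound addition flagged agonists; a further 180 s read after EC20 dopamine flagged potentiators.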

For experiment [4] the target is unchanged. In words: HTS Assay for Allosteric Agonists of the Human D1 Dopamine Receptor: Primary Screen for Antagonists (AID 488983).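 Note: calcium flux response to an EC80 dopamine challenge measured with no-wash dye; % is set by controls: 0 for no effect and ±100 for the full control effect; nearly all actives have a fitted effect of over 65% in size.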 The method in brief: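 Cells are induced with tetracycline and incubated overnight at 30 C, then loaded with calcium dye for 30 to 90 minutes at room temperature. Compound addition is followed by a 180 s read, then an EC80 dopamine addition and another 180 s read.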

Experiment [5] can be described thus: Validation screen for small molecules that induce genotoxicity in human embryonic kidney (HEK293T) cells expressing luciferase-tagged ELG1 (AID 493106). Note: 0% is about no effect. The method in brief: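 Luminescence from an ELG1-luciferase fusion serves as the read-out, rising when genetic stress elevates ELG1 protein. HEK293T reporter cells (2,000 per well) received 23 nL compound, incubated 16 hr at 37 °C, then ONE-Glo for 30 min at room temperature.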

The target in experiment [6] is ATPase family AAA domain-containing protein 5 (Homo sapiens) (UniProt Q96QE3). The experiment is described as follows: Validation screen for small molecules that inhibit ELG1-dependent DNA repair in human embryonic kidney (HEK293T) cells expressing luciferase-tagged ELG1 (AID 493107). Note: nearly all actives have a fitted effect of over 70% in size. Note: potency is the fitted concentration of half-maximal effect. The method in brief:
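Luminescence from ONE-Glo, developed 30 min at room temperature, served as read-out of ELG1-luciferase levels. Beforehand, reporter HEK293T cells received 5-fluorouridine plus test compound for 16 hr at 37 °C.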

Experiment [7] concerns the target Thyrotropin-releasing hormone receptor (Homo sapiens) (UniProt P34981). The experiment is described as follows: qHTS for Small Molecule Agonists and Allosteric Enhancers of Human TRH Receptor: Validation Screen for Agonists (AID 493127;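 active = calcium activation more than 3 SD above the typical response in the agonist read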;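 note: intracellular calcium rise by fluo-8 fluorescence before TRH EC20 addition; 0% is about no effect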). The note with it: TRH receptor agonist cell assay; at 2 µM; stronger effect = higher value. In a few lines: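 Cells 2000/well, 10% FCS, 18 h 33.5C/5% CO2 → fluo-8 Ca dye, RT 30 min–1.5 h → FDSS baseline 10 × 1 s → compound added → 230 cycles (1 s/cycle) agonist mode. TRH controls.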

Experiment [8] in a line: Nrf2 qHTS screen for inhibitors: Validation (AID 493153; active = well fitted inhibition curve with a large enough effect in the main read-out, with a control signal flat, not every such curve was filed as active). The note with it: Potency: luciferase luminescence; viability change: measured here: cytotoxicity max response. In a few lines: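 Luminescence from an ARE-firefly luciferase reporter in A549 cells gives Nrf2 inhibition; an earlier CellTiter-Fluor fluorescent read flags cytotoxicity. Cells in 5% FBS OPTI-MEM received compound dilution series for 18-24 h at 37°C.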

Experiment [9] can be described thus: qHTS for Inhibitors of Cell Surface uPA Generation: Validation Assay (AID 493164). Note: 0% is about no effect. In a few lines: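 RAW 264.7 cells (4000/well) were plated overnight, then exposed for 18 h at 37 C, 5% CO2 to compounds in a 7-point 1:5 titration (2.45 nM–38.3 uM final). Intracellular ATP was read by ATP-Lite luminescence.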
Experiment [10] addresses Galactokinase (Homo sapiens) (UniProt P51570). The experiment is described as follows: qHTS Validation Assay for Inhibitors of Human Galactokinase (GALK) (AID 493189). Note: 0% is about no effect. The method in brief:
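Enzyme activity is inferred from ATP consumption: human GALK phosphorylates galactose (100 uM) using 35 uM ATP for 1 h at room temperature, and luciferase-based Kinase-Glo Plus reports unconsumed ATP.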

Experiment [11] addresses Peptidyl-prolyl cis-trans isomerase NIMA-interacting 1 (Homo sapiens) (UniProt Q13526). In words: qHTS Validation Assay to Find Inhibitors of Pin1 (AID 504536; active = well fitted inhibition curve with a large enough effect in the polarisation, with a control signal flat, not every such curve was filed as active; the % refers to the polarisation; note: potency is the fitted concentration of half-maximal effect). The method in brief: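 Fluorescence polarization competition: compounds (titration) displace HiFluor-488-labeled Pin1-1b peptide from Pin1 (0.3 uM final) in pH 7.5 HEPES buffer with DTT, 10 min at room temperature; %Activity normalized to no-enzyme wells, curves fitted.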

Experiment [12] concerns the target phosphoglycerate mutase (Leishmania major) (UniProt Q4Q090). In words: qHTS Validation Assay to Find Inhibitors of Phosphoglycerate Mutase (AID 504548).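 Note: end-point luminescence from Kinase-GloPlus after the PGAM reaction; series mostly up to about 58 µM; % is set by controls: 0 for no effect and ±100 for the full control effect.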 The note with it: Potency: inhibition qHTS. In a few lines: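 L. major PGAM (1.25nM final) was added to substrate buffer and pinned compound, incubated 45 minutes at room temperature, then Kinase-GloPlus added; luminescence read after 10 minutes. Buffer: 100 mM TEA pH 7.6, 5 mM MgCl2, 0.01% Tween-20.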

Experiment [13] deals with Ubiquitin carboxyl-terminal hydrolase 1 (Homo sapiens) (UniProt O94782). The experiment is described as follows: Inhibitors of USP1/UAF1: Pilot qHTS (AID 504865). Note: nearly all actives have a fitted effect of over 35% in size. Note: potency is the fitted concentration of half-maximal effect. In a few lines:
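Enzyme-free wells gave the negative control, while test wells held 1nM USP1/UAF1 preincubated with compound for 15 min at room temperature. Ub-Rho at 150nM final started the reaction, and fluorescence at 480/540 nm was recorded kinetically.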

Experiment [14] can be described thus: qHTS for Inhibitors of ATXN expression: Validation of Cytotoxic Assay (AID 588349). Note: % is set by controls: 0 for no effect and ±100 for the full control effect. In a few lines: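 Read-out: ATP-based luminescence (CellTiter Glo) reflecting viability of HEK293 cells after 72 hr incubation at 37 degrees C with a concentration series of each compound.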
The nature of experiment [15]: qHTS for Inhibitors of ATXN expression: Validation (AID 588378). Note: series mostly up to about 57 µM; % is set by controls: 0 for no effect and ±100 for the full control effect; nearly all actives have a fitted effect of over 75% in size. The method in brief:
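After a 2 h attachment and 24 h compound incubation, HEK293-ATXN2-FFLuc wells are read for fluorescence at 405 nm excitation/525 nm emission as a viability measure, then for Bright-Glo luminescence reflecting ATXN2 expression.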

Experiment [16] can be described thus: Validation screen for small molecules that induce DNA re-replication in SW480 colon adenocarcinoma cells (AID 504364). Note: 0% is about no effect. The method in brief: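 250 cells/well; compound pinned in; 48 hr, 37 C, 5% CO2; Hoechst added, 40 min; nuclear fluorescence imaged, 405 ex / 500-530 em; re-replication scored as increase in high-intensity nuclei.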
In experiment [17] the target is Phosphoglycerate kinase, glycosomal (Trypanosoma brucei brucei) (UniProt P07378). In words: qHTS Validation Assay to Find Inhibitors of Phosphoglycerate Kinase (AID 504547).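 Note: control wells lack PGK and mark full inhibition.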 The method in brief:
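Substrate/PGK mix plus compound; reaction started with GAPDH (100nM final) to form 1,3-BPG; 60 min RT; Kinase-Glo Plus 10 min; luminescence. TEA 100mM pH 7.6, MgCl2 5mM, Tween-20 0.01%.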

The target in experiment [18] is D(1A) dopamine receptor (Homo sapiens) (UniProt P21728). The experiment is described as follows: HTS Assay for Allosteric Agonists of the Human D1 Dopamine Receptor: Primary Screen for Agonists (AID 488981). Note: 0% is about no effect. The method in brief: as §1
Sequence of D(1A) dopamine receptor (Homo sapiens) (P21728 whole entry, looked up): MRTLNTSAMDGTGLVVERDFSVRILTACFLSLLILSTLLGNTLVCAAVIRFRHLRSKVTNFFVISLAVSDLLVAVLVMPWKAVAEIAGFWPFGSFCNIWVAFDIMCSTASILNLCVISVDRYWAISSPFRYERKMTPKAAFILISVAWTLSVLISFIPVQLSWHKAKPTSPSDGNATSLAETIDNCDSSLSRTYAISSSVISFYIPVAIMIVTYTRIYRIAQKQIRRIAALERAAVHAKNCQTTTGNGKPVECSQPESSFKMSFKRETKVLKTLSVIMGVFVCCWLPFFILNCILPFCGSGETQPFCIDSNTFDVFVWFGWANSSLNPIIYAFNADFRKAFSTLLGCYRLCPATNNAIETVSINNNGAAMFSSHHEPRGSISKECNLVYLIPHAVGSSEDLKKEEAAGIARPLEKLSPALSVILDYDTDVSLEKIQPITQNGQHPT

Records with an inconclusive call do not appear. Calls of active or inactive are those of the source. Unless noted, calls come from the whole dose curve; as a rule, active = well fitted curve in the direction sought with a large enough effect; inconclusive = small, poorly fitted or top-dose-only effect, or another doubt; inactive = no such curve, though single readings can be large; an effect the other way counts as inactive or inconclusive.

The text below walks through data of PubChem BioAssay (NCATS).

Sequence of Galactokinase (Homo sapiens) (P51570 whole entry, looked up): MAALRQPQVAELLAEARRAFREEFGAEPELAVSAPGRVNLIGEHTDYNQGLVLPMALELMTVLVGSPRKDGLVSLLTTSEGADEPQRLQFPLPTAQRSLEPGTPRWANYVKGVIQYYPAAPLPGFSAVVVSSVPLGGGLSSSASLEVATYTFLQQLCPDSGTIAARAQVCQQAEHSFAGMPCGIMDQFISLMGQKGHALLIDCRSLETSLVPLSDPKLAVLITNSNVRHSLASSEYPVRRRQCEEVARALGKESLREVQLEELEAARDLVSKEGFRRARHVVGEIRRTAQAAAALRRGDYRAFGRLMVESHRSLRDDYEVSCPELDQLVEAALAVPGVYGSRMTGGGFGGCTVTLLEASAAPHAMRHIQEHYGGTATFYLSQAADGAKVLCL
Sequence of Thyrotropin-releasing hormone receptor (Homo sapiens) (P34981 whole entry, looked up): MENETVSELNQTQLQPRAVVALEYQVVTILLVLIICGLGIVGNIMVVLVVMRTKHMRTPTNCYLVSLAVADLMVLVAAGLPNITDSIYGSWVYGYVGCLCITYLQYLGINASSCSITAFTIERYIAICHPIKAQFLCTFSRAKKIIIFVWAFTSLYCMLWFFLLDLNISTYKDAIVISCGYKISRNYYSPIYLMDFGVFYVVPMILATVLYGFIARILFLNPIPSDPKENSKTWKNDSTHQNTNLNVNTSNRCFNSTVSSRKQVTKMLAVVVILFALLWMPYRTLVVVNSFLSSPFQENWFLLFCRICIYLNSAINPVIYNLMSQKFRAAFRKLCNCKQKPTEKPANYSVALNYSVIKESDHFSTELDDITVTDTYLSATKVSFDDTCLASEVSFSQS
Sequence of Ubiquitin carboxyl-terminal hydrolase 1 (Homo sapiens) (O94782 whole entry, looked up): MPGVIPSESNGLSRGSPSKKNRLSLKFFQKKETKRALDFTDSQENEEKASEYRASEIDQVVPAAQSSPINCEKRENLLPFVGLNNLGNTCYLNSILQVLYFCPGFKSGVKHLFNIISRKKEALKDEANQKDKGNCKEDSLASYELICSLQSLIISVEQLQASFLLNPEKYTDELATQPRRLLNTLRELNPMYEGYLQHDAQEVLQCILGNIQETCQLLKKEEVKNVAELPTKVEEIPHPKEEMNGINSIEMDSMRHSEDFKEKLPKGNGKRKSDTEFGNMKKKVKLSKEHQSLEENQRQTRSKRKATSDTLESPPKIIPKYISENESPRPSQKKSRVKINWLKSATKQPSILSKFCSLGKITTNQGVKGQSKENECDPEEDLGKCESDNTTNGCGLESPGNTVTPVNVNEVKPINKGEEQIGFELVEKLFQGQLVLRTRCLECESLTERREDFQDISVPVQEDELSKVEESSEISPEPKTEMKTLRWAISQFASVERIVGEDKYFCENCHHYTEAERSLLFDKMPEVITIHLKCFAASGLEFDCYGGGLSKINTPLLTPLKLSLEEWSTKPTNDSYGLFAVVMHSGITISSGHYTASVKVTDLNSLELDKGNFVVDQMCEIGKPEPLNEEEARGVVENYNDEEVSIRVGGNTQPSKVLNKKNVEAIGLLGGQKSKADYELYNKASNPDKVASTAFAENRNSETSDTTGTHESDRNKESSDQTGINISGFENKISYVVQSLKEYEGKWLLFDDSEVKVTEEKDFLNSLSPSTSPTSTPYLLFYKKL
Sequence of Peptidyl-prolyl cis-trans isomerase NIMA-interacting 1 (Homo sapiens) (Q13526 whole entry, looked up): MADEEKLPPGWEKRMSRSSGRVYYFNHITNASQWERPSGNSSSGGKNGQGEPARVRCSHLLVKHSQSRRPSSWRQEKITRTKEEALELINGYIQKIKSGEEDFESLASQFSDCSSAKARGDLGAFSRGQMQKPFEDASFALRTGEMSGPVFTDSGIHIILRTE
Sequence of phosphoglycerate mutase (Leishmania major) (Q4Q090 1-553): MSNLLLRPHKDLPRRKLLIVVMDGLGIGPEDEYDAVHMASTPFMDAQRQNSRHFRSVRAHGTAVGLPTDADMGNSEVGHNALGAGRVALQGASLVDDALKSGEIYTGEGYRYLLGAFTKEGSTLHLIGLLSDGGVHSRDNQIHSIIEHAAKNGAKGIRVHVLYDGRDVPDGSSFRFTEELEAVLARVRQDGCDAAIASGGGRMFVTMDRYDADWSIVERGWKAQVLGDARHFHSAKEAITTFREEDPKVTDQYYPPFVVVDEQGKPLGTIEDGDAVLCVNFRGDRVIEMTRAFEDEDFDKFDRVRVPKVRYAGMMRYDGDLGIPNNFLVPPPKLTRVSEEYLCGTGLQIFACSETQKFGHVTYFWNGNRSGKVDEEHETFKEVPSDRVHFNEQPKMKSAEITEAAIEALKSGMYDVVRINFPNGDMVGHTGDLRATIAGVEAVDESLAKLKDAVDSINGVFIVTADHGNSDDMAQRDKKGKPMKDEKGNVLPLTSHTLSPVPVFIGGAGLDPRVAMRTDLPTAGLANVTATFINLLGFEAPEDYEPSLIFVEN
Sequence of Thyrotropin receptor (Homo sapiens) (P16473 whole entry, looked up): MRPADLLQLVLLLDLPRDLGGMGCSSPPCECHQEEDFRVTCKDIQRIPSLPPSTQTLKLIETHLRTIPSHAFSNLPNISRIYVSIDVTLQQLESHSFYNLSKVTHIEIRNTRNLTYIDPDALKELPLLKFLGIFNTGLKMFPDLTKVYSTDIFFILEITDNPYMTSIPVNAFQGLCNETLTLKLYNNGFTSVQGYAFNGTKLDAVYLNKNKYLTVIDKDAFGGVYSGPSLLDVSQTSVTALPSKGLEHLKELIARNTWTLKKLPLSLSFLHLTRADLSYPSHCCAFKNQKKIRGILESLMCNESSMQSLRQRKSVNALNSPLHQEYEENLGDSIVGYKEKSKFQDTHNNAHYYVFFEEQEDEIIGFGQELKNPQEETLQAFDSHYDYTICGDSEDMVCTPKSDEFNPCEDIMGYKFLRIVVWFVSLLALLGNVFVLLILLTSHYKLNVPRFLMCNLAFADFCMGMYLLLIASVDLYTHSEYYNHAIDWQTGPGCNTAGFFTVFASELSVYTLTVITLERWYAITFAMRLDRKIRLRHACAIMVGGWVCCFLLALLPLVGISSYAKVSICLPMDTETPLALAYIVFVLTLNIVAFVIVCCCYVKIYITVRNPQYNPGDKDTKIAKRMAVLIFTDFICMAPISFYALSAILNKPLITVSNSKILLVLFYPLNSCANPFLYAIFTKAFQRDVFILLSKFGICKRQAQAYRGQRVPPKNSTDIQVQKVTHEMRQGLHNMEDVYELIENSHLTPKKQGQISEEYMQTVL
Sequence of Phosphoglycerate kinase, glycosomal (Trypanosoma brucei brucei) (P07378 whole entry, looked up): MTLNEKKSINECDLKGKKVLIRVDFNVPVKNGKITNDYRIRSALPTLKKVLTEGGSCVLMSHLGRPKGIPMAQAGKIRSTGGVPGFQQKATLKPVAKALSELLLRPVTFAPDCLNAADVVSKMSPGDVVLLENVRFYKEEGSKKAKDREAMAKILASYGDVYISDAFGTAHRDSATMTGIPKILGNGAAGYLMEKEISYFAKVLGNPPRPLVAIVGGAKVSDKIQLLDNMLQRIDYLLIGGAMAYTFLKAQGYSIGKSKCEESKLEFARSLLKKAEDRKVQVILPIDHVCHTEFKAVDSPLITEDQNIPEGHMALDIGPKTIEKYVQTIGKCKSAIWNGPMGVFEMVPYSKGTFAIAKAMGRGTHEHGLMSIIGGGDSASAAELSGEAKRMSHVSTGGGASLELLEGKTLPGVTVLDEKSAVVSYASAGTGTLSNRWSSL

With `CC(N)=NCCCC[C@@H](N)C(=O)O`, the result in experiment [1], in experiment [2] and in experiment [9] was inactive. Also, the Potency entry in experiment [3], in experiment [4], in [5], in [6], in experiment [8] and in experiment [10] was “inactive” throughout. The Potency result in experiment [11], in experiment [12], in experiment [13], in [14] and in experiment [15] was “inactive” in each case. In addition, in experiment [7], the activation is 1.31% (inactive). In addition, in experiment [8], the viability change was -0.552%.

`CC(C)Cn1c(=O)n(C)c(=O)c2[nH]cnc21`: the outcome in [1] and in experiment [2] was inactive. In addition, the Potency entry in experiment [3], in [4], in experiment [5], in experiment [6], in [8] and in [10] was “inactive” each time. Also, the Potency entry in experiment [16], in [11], in [17], in [12], in [13] and in experiment [14] was “inactive” each time. Besides, in experiment [15], the Potency result is “inactive”. For the same compound, the activation in [7] was 0.875% (inactive). For the same compound, the viability change in [8] turned out to be 1.08%.

Turning to `N#C/C(=C\c1ccc(O)c(O)c1)C(=O)NCCCNC(=O)/C(C#N)=C/c1ccc(O)c(O)c1`, the result in experiment [1], in [2] and in experiment [9] was inactive. The Potency result in experiment [18], in experiment [4], in [5], in experiment [12] and in [15] was “inactive” each time. Further, the activation in experiment [7] is -0.0625% (inactive).

Consider `Cc1nc(N=Nc2ccc(C(=O)O)cc2)c(COP(=O)(O)O)c(C=O)c1O`, for which the result in experiment [1], in experiment [2] and in experiment [9] was inactive. Besides, the Potency entry in experiment [3], in experiment [4], in experiment [5], in [8], in experiment [16] and in experiment [17] was “inactive” each time. Moreover, the Potency result in [12] and in experiment [15] was “inactive” in each case. Besides, the activation in [7] is 0.125% (inactive). Besides, the viability change in experiment [8] is -9.24%. Also, the results for the Potency in [11] and in [13] were 26.9 µM (active) and 22.4 µM (active), respectively.

Regarding `Nc1ncnc2c1c(-c1ccc(Oc3ccccc3)cc1)cn2C1CCCC1`, the result in experiment [1], in [2] and in [9] was inactive. In addition, the Potency result in experiment [18], in [5], in [11], in experiment [12] and in [13] was “inactive” in each case. Also, in experiment [7], the activation is -5.06% (inactive).

Consider `CSC(N)=NCCC[C@H](N)C(=O)O`, for which the result in experiment [1], in [2] and in experiment [9] was inactive. Further, the Potency entry in [3], in experiment [4], in experiment [5], in experiment [6], in experiment [8] and in experiment [10] was “inactive” each time. Moreover, the Potency result in experiment [16], in experiment [11], in [17], in experiment [13] and in experiment [15] was “inactive” in each case. In addition, the activation in experiment [7] was 0.75% (inactive). Moreover, the viability change in experiment [8] is -16.2%.

`COCc1nc2c([nH]1)c(=O)n(C)c(=O)n2CC(C)C`: the outcome in experiment [1], in [2] and in [9] was inactive. In addition, the Potency entry in experiment [3], in experiment [4], in experiment [5], in [6], in [8] and in [10] was “inactive” throughout. Also, the Potency result in [16], in [11], in [12], in [13], in experiment [14] and in experiment [15] was “inactive” throughout. The activation in [7] was 0.875% (inactive). For the same compound, the viability change in [8] was found to be 1.53%.

For the compound `COc1cc(C(O)C(=O)O)ccc1O` (stereo not given), the outcome in experiment [1], in experiment [2] and in [9] was inactive. Also, the Potency result in experiment [3], in experiment [4], in experiment [5], in [6], in experiment [8] and in [10] was “inactive” in each case. Moreover, the Potency result in [16], in [11], in experiment [17], in experiment [12], in [13] and in experiment [14] was “inactive” throughout. The Potency result in experiment [15] is “inactive”. In addition, in [7], the activation is 1.12% (inactive). In addition, in [8], the viability change was 10.2%.

With `C=C1C(=O)O[C@@H]2[C@H]3O[C@]3(C)CCC=C(C)CC[C@@H]12`, the outcome in [1], in [2] and in experiment [9] was inactive. Besides, the Potency entry in experiment [3], in experiment [4], in experiment [5], in experiment [10], in experiment [11] and in [17] was “inactive” each time. The Potency result in experiment [12] and in [13] was “inactive” in each case. Moreover, the Potency in [6] was 25.9 µM (active). Also, in experiment [7], the activation was -0.125% (inactive).
